Assay results as given in PubChem BioAssay (NCI).
The panel holds about 83,000 compounds, 20% with a hit somewhere; the sample as a whole holds those more often.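 Results are percent growth after 48 hours of single-concentration exposure. 100 means growth as in untreated cells, lower positive values show inhibition; negative values down to -100 show cell death.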 Activity calls are given as the source filed them. The calls were made as follows: active = growth percent below 10; inactive = the rest.

Key:
Assay in all cases: NCI-60 one-dose screen, 48 h (100 = growth as untreated, 0 = no growth, -100 = all killed)
Details in all cases: 10 µM unless noted
[1] = test system: DU-145 prostate
[2] = test system: K-562 leukemia
[3] = test system: MALME-3M melanoma
[4] = test system: MDA-MB-231 breast
[5] = test system: RXF 393 renal
[6] = test system: SF-268 CNS
[7] = test system: SF-295 CNS
[8] = test system: SF-539 CNS
[9] = test system: UACC-257 melanoma
[10] = test system: M14 melanoma
[11] = test system: HCT-15 colon
[12] = test system: HT29 colon
[13] = test system: SNB-75 CNS
[14] = test system: SNB-19 CNS
[15] = test system: U251 CNS
[16] = test system: PC-3 prostate
[17] = test system: SK-MEL-5 melanoma
[18] = test system: UACC-62 melanoma
[19] = test system: LOX IMVI melanoma
[20] = test system: SK-MEL-28 melanoma

Measured: growth

COc1ccc(/C(=C\c2ccccc2)C(=O)O)cc1OC
inactive: [1] 108% | [2] 134% | [3] 95.9% | [4] 89.1% | [5] 104% | [6] 103% | [7] 101% | [8] 103% | [9] 99.2% | [10] 98.3% | [11] 102% | [12] 103% | [13] 81.6% | [14] 95.7% | [15] 99.6% | [16] 96.9% | [17] 93% | [18] 93% | [19] 95.3% | [20] 106%

C1=C2CNCC3=Cc4ccc5ccccc5c4OC23Oc2c1ccc1ccccc21
active: [5] -3.36% | [10] 2.63%
inactive: [1] 65.3% | [2] 18.8% | [3] 60.6% | [4] 51.3% | [6] 42.7% | [7] 11.6% | [8] 50.5% | [9] 60.9% | [11] 21.7% | [12] 19.1% | [13] 34.5% | [14] 59.6% | [15] 38.9% | [16] 39.1% | [17] 35.6% | [18] 25.6% | [19] 18.9% | [20] 46.7%

CCCCCCc1nc2nc(Cl)c(Cl)nc2[nH]1
inactive: [1] 72.5% | [2] 39% | [3] 46.6% | [4] 89.4% | [5] 90.4% | [6] 83.3% | [7] 58% | [8] 65.3% | [9] 54.9% | [10] 89.6% | [11] 57.2% | [12] 77.3% | [13] 53.2% | [14] 65.6% | [15] 49% | [16] 47.9% | [17] 16.2% | [18] 38.4% | [19] 53.7% | [20] 65.1%

C=C(C)[C@@H]1CC[C@]2(CO)CC[C@]3(C)[C@H](CC[C@@H]4[C@@]5(C)CCCNC(C)(C)[C@@H]5CC[C@]43C)[C@@H]12
inactive: [1] 49.5% | [4] 46.8% | [5] 48.4% | [6] 61.2% | [7] 40.4% | [8] 34.3% | [13] 77.1% | [14] 49.6% | [16] 25.6% | [18] 43.2%
active: [2] -26.6% | [3] -65.4% | [9] -8.72% | [10] -49.8% | [11] 3.28% | [12] 2.58% | [15] 7.49% | [17] -82.5% | [19] -57.7% | [20] -65.4%

CCOC(=O)N1CCN(CCCCl)CC1
inactive: [1] 115% | [2] 96.2% | [3] 102% | [4] 100% | [5] 118% | [6] 104% | [7] 98.8% | [8] 97.7% | [9] 96.6% | [10] 101% | [11] 105% | [12] 107% | [13] 102% | [14] 97.6% | [15] 95.6% | [16] 102% | [17] 101% | [18] 93.5% | [19] 99.5% | [20] 106%

COc1ccc(CC(C)=C(c2ccc(OCCN(C)C)cc2)c2ccc(OCCN(C)C)cc2)cc1
active: [2] -28.1% | [10] -39.7%
inactive: [1] 83.1% | [3] 96% | [4] 39% | [5] 74.2% | [6] 82.7% | [7] 67.3% | [8] 81.7% | [9] 92.7% | [11] 62.8% | [12] 39% | [13] 81.6% | [14] 80.1% | [15] 55.3% | [16] 70.8% | [17] 84.2% | [18] 39.1% | [19] 71.5% | [20] 71.5%

O=S(=O)(NCCCNc1nccc(-c2c(-c3cccc(O)c3)nc3occn23)n1)c1ccc(Br)cc1
active: [18] 8.87%
inactive: [1] 97% | [2] 67.3% | [3] 11.5% | [4] 64.3% | [5] 82.6% | [6] 97.1% | [7] 111% | [8] 110% | [9] 18.4% | [10] 29% | [11] 102% | [12] 38.9% | [13] 97.4% | [14] 118% | [15] 104% | [16] 91.1% | [17] 47.1% | [19] 46.8% | [20] 35.5%

Cc1[nH]n(-c2cccc(Cl)c2)c(=O)c1/C=C1\C=Nc2ccc(Br)cc21
inactive: [1] 36.2% | [2] 64% | [3] 12.6% | [4] 17.4% | [6] 51.1% | [7] 31.3% | [8] 42.2% | [9] 75.1% | [10] 54.3% | [11] 59.2% | [12] 11.1% | [14] 78.1% | [16] 31.2% | [17] 60.4% | [18] 37.4% | [20] 71.2%
active: [5] -44.4% | [13] -13.5% | [15] 7.54% | [19] 4.2%

BrC(Br)(Br)c1cnc2ccccc2n1
active: [1] 4.36% | [2] 1.19% | [3] -10.4% | [5] -31.5% | [12] -65.1%
inactive: [4] 46% | [6] 54.5% | [7] 74.3% | [8] 27.2% | [9] 39.9% | [10] 42.9% | [11] 31.7% | [13] 102% | [14] 67.9% | [15] 50.3% | [16] 62.3% | [17] 73.9% | [18] 61.4% | [19] 30.6% | [20] 53.5%

O=S(=O)(c1ccc(N/N=C\c2ccccc2)cc1)c1ccc(N/N=C/c2ccccc2)cc1
inactive: [1] 69% | [2] 79.9% | [3] 55.4% | [4] 49.4% | [5] 72.8% | [6] 75.1% | [7] 58.2% | [8] 65.9% | [9] 80.5% | [10] 76.7% | [11] 88.7% | [12] 54.7% | [13] 87% | [14] 81.4% | [15] 66.6% | [16] 55.7% | [17] 74.7% | [18] 70.8% | [19] 63.4% | [20] 75.6%

Cc1cc(Nc2cccc(C(F)(F)F)c2)n2c(nc3ccccc32)c1C#N
inactive: [1] 53.9% | [2] 22.1% | [3] 60.6% | [4] 54.2% | [5] 61.3% | [6] 51.3% | [7] 53.9% | [8] 40.9% | [9] 11.9% | [10] 54.4% | [11] 12.2% | [12] 13.2% | [13] 59.4% | [14] 40.7% | [15] 11.6% | [16] 21.8% | [18] 37.9% | [19] 59.6%

CCOC(=O)C1=C(C)NC(C)=C(C(=O)OCC)C1c1cc(Br)c(O)c(OC)c1
active: [5] -26.6% | [10] 3.03% | [13] 8.16%
inactive: [1] 20.8% | [2] 25.5% | [3] 33.3% | [4] 53.7% | [6] 54.9% | [7] 16.2% | [8] 22.8% | [9] 59.1% | [11] 30.9% | [12] 71.4% | [14] 45.2% | [15] 33.1% | [16] 32.6% | [17] 19.5% | [18] 48.8% | [19] 36.7% | [20] 47.5%

Cc1ccc(-c2csc(/N=C3\C(=O)Nc4ccccc43)n2)cc1
active: [2] 1.43% | [3] -3.69% | [5] -4.86% | [12] -8.75% | [15] -47.5% | [16] 2.72% | [17] -20.2% | [18] 0.615% | [19] -0.0538%
inactive: [1] 42.2% | [4] 11.2% | [6] 33% | [7] 13.9% | [8] 20.3% | [9] 11.9% | [10] 13.4% | [11] 32% | [13] 55.5% | [14] 22.8% | [20] 13.7%

Cc1ccccc1CNc1ccc(N2CCOCC2)cc1
inactive: [1] 102% | [2] 101% | [3] 102% | [4] 101% | [5] 114% | [6] 93.4% | [7] 99.2% | [8] 111% | [9] 103% | [10] 100% | [11] 101% | [12] 105% | [13] 92.7% | [14] 101% | [15] 100% | [16] 99.6% | [17] 99.5% | [18] 94.8% | [19] 102% | [20] 99.8%

C=C1C(=O)O[C@H]2[C@H]1CC/C(COC(=O)CCCCCC(=O)OC/C1=C/CC[C@@]3(C)O[C@H]3[C@H]3OC(=O)C(=C)[C@@H]3CC1)=C\CC[C@@]1(C)O[C@@H]21
active: [2] 6.4% | [3] -11.1% | [4] -28.2% | [5] -77.3% | [8] 3.99% | [10] -0.138% | [11] 0.552% | [12] 3.42% | [18] 8.53% | [19] -53.5%
inactive: [1] 22.4% | [6] 43.6% | [7] 84.7% | [9] 48.2% | [13] 46.5% | [14] 62.4% | [15] 47.8% | [16] 29.8% | [17] 26.3% | [20] 18.5%

O=C1Nc2cc(-c3ccncc3)ccc2/C1=C/c1ccc[nH]1
inactive: [1] 88.1% | [2] 98.3% | [3] 65.8% | [4] 65.2% | [5] 93.1% | [6] 94.5% | [7] 102% | [8] 91.9% | [9] 114% | [10] 91.9% | [11] 72.3% | [12] 88.8% | [13] 89.3% | [14] 97% | [15] 91.7% | [16] 88.1% | [17] 77.9% | [18] 111% | [19] 98.8% | [20] 69.6%
